Results taken from PubChem BioAssay (NCATS).
Several values for one entry are separate records, joined by “and”; a condition that tells them apart may be missing. Equal values may be shown once. Results filed as inconclusive are left out. Activity calls are given as the source filed them. Unless noted, calls follow the shape of the dose curve; as a rule, active = well fitted curve in the direction sought with a large enough effect; inconclusive = small, poorly fitted or top-dose-only effect, or another doubt; inactive = no such curve, though single readings can be large; an effect the other way counts as inactive or inconclusive.

Legend:
[1] = molecular target: Cellular tumor antigen p53 (Homo sapiens) (UniProt P04637); assay: Primary qHTS for small molecule compounds that upregulate eGFP-tagged delta133p53alpha (in N-terminal) cells. (AID 2060322); details: NCI-H358 eGFP-delta133p53alpha fluorescence, 24 h; activation: stronger effect = higher value;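 also: cells pre-induced with doxycycline then dosed without doxycycline; 0% = DMSO vehicle and 100% = reference activator; nearly all actives have a fitted effect of over 75% in size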
Chain of Cellular tumor antigen p53 (Homo sapiens) (P04637 whole entry, looked up): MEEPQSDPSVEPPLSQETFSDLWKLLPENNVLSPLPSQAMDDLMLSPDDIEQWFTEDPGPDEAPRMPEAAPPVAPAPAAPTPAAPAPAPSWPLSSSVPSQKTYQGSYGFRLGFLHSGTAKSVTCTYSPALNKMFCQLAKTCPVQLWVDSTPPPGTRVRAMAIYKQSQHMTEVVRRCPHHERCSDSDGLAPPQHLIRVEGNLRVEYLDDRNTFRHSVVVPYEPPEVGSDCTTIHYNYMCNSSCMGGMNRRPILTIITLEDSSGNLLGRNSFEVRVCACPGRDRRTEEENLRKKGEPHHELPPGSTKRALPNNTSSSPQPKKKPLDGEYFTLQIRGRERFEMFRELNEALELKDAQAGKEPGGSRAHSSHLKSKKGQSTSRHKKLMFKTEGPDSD
Procedure, shortened: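 NCI-H358 cells pre-induced 24 h with 10 ng/ml doxycycline for eGFP-delta133p53alpha, plated dox-free and exposed 24 h at 37C to titrated compounds. Fixed, Hoechst-stained; gated GFP peak intensity by laser scanning cytometry, normalized to DMSO (0%) and 57.5 uM 5-azacytidine (100%).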

[2] = molecular target: Cellular tumor antigen p53 (Homo sapiens) (UniProt P04637); assay: Primary qHTS for small molecule compounds that upregulate eGFP-tagged delta133p53alpha (in C-terminal) cells. (AID 2060324); details: NCI-H358 delta133p53alpha-eGFP (C-terminal tag), GFP fluorescence imaging, 24 h; series mostly up to 57.5 µM;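 also: 0% = DMSO wells and 100% = 57.5 µM 5-azacytidine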
Procedure, shortened: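 Readout: filtered GFP peak intensity of gated cells (laser scanning cytometer), normalized plate-wise to intraplate controls, DMSO wells = 0% activity. Cells: NCI-H358 D133p53a-eGFP, dox 100 ng/ml 24 h beforehand, then compound 24 h, 37 °C.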

[3] = molecular target: Aldehyde dehydrogenase, mitochondrial (Homo sapiens) (UniProt P05091); assay: qHTS for Inhibitors of the Aldehyde Dehydrogenase Family (ALDH2) Validation screens (AID 2061302; active = well fitted inhibition curve with a large enough effect; title and protocol of this record describe different tests; also: potency is read from the fitted curve at half-maximal effect); details: ALDH inhibition qHTS; series mostly up to 42.6 µM
[4] = molecular target: Aldehyde dehydrogenase, mitochondrial (Homo sapiens) (UniProt P05091); assay: qHTS for Inhibitors of the Aldehyde Dehydrogenase Family (ALDH2) Confirmatory screens (AID 2061303; active = well fitted inhibition curve with a large enough effect; title and protocol of this record describe different tests; also: % is scaled to controls: 0 for no effect and ±100 for the full control effect; nearly all actives have a fitted effect of over 45% in size); details: ALDH inhibition qHTS; series mostly up to 45.4 µM
[5] = qHTS for Inhibitors of the Aldehyde Dehydrogenase Family (ALDH1A2, ALDH1A3, ALDH2, ALDH3A1) (AID 2061307); details: ALDH inhibition qHTS; series mostly up to 50.3 µM; also: nearly all actives have a fitted effect of over 50% in size; as to Potency: test system not described further here; potency is read from the fitted curve at half-maximal effect
[6] = molecular target: Retinaldehyde dehydrogenase 3 (Homo sapiens) (UniProt P47895); assay: qHTS for Inhibitors of the Aldehyde Dehydrogenase Family (ALDH1A3) Validation screen (AID 2061312); details: ALDH1A3 enzyme inhibition qHTS validation, fluorescence; series mostly up to 42.4 µM; also: nearly all actives have a fitted effect of over 45% in size; also: potency is read from the fitted curve at half-maximal effect
[7] = molecular target: Retinaldehyde dehydrogenase 3 (Homo sapiens) (UniProt P47895); assay: qHTS for Inhibitors of the Aldehyde Dehydrogenase Family (ALDH1A3) Confirmatory screens (AID 2061311); details: ALDH inhibition qHTS; series mostly up to 46 µM; also: potency is read from the fitted curve at half-maximal effect; nearly all actives have a fitted effect of over 60% in size
[8] = molecular target: Aldehyde dehydrogenase 1A1 (Homo sapiens) (UniProt P00352); assay: qHTS for Inhibitors of the Aldehyde Dehydrogenase Family (ALDH1A1) Confirmatory screens (AID 2061316); details: ALDH inhibition qHTS; series mostly up to 47.3 µM; also: potency is read from the fitted curve at half-maximal effect; nearly all actives have a fitted effect of over 65% in size
[9] = molecular target: Aldehyde dehydrogenase, mitochondrial (Homo sapiens) (UniProt P05091); assay: qHTS for Inhibitors of the Aldehyde Dehydrogenase Family (ALDH2) Primary screen (AID 2061308); details: ALDH2 enzyme inhibition qHTS, 1536-well; series mostly up to 56 µM;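 also: plate controls were vehicle for no effect and reference inhibitor for full effect; nearly all actives have a fitted effect of over 55% in size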
[10] = molecular target: Retinaldehyde dehydrogenase 3 (Homo sapiens) (UniProt P47895); assay: qHTS for Inhibitors of the Aldehyde Dehydrogenase Family (ALDH1A3) Primary screen (AID 2061315); details: ALDH inhibition qHTS; series mostly up to 56 µM;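 also: plate controls were DMSO vehicle for no effect and reference inhibitor for full effect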
[11] = BET inhibitor-based combinations targeting novel dependencies in MECOM-rearranged (r) AML: SET-2 cell line (AID 2202231); details: SET-2 AML cells viability, CellTiter-Glo luminescence, 48 h; viability: stronger effect = lower value, concentration not given here;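 also: plate controls were DMSO treated cells for no effect and wells without cells for full effect; nearly all actives have a fitted effect of over 35% in size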
Procedure, shortened: (§1)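 Readout: CellTiter-Glo luminescence. Exposure: 48 h, 11 concentrations, 500 cells/well. Metric: AUC and within-line Z-AUC after DMSO/empty-well normalization.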

[12] = BET inhibitor-based combinations targeting novel dependencies in MECOM-rearranged (r) AML: HNT-34 cell line (AID 2202234); details: HNT-34 AML viability, CellTiter-Glo luminescence, 48 h; series mostly up to 46 µM;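 also: plate controls were vehicle wells for no effect and cell-free wells for full effect; nearly all actives have a fitted effect of over 35% in size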
Procedure, shortened: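 Seeding density was 500 cells/well, and drug exposure lasted 48 hr under standard culture conditions. Read-out used CellTiter-Glo reagent with a 15 min room-temperature incubation before luminescence measurement; AUC and Z-AUC summarize the normalized responses.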

[13] = BET inhibitor-based combinations targeting novel dependencies in MECOM-rearranged (r) AML: AML-191 cell line (AID 2202236;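 also: plate controls were vehicle wells for no effect and wells without cells for full effect; nearly all actives have a fitted effect of over 35% in size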); details: AML-191 viability, CellTiter-Glo luminescence, 48 h; series mostly up to 46 µM
Procedure, shortened: as §1

[14] = BET inhibitor-based combinations targeting novel dependencies in MECOM-rearranged (r) AML: AML-194 cell line (AID 2202237;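 also: plate controls were vehicle wells for no effect and wells without cells for full effect; nearly all actives have a fitted effect of over 40% in size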); details: AML-194 (MECOM-r AML) viability, CellTiter-Glo, 48 h; series mostly up to 46 µM
Procedure, shortened: as §1

CCCN1CCC[C@@H]2Cc3nc(N)ncc3C[C@H]21
inactive: activation [1] -29.3% and -27.1% | Potency [2] | Potency [3] | Potency [4] | Potency [5]

CCCN(CCC)[C@@H]1CCc2cccc(O)c2C1
inactive: activation [1] 20% | Potency [2] | Potency [3] | Potency [6]

CN1CCC(c2c[nH]c3ccc(O)cc23)CC1
inactive: activation [1] -20.9% | Potency [2] | Potency [3]

O=c1ccc2[nH]cc(C3=CCNCC3)c2[nH]1
active: Potency [6] 0.398 µM
inactive: activation [1] -8.35% | Potency [2] | Potency [3] | Potency [5]

NNC(=O)c1ccc(O)cc1
active: Potency [5] 8.96 µM
inactive: activation [1] -20.3% | Potency [2] | Potency [3] | Potency [6]

C[C@H]1C2Cc3ccc(O)cc3[C@@]1(C)CCN2CC1CC1
inactive: activation [1] -23.4% | Potency [2] | Potency [3] | Potency [6]

NC(=O)CI
inactive: activation [1] 22% | Potency [2]
active: Potency [3] 5.01 µM | Potency [5] 28.3 µM | Potency [7] 6.34 µM | Potency [8] 20.1 µM

O=C(N[C@H]1CN2CCC1CC2)c1ccc(Cl)cc1
inactive: activation [1] 0.903% and 6.33% and -27.4% | Potency [2] | Potency [3] | Potency [9] | Potency [6] | Potency [10] | viability [11] 112% | Potency [12] | Potency [13] | Potency [14]

C[C@@H]1O[C@H](C[N+](C)(C)C)C[C@H]1O
inactive: activation [1] -7.38% | Potency [2] | Potency [3]

OC1CCCCC1N1CCC(c2ccccc2)CC1 (stereo not drawn)
inactive: activation [1] -21.4% | Potency [2] | Potency [3] | Potency [6]

COc1cc(C(O)CN)ccc1O (stereo not drawn)
inactive: activation [1] -24.3% | Potency [2] | Potency [3] | Potency [6]
